Measurements published in PubChem BioAssay (NCI).
About 83,000 compounds went through this panel and 20% of them were active in at least one assay; those are over-represented in the sample as a whole.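 Negative percent growth values reflect cell death: -40 means 40% of the cells present at the start died, and -100 means all died.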 Unmarked numbers belong to inactive results. Activity calls are given as the source filed them. How the source made its calls: active means growth percent below 10; inactive means the rest.

Key:
Test in all cases: NCI-60 one-dose screen, 48 h (100 = growth as untreated, 0 = no growth, -100 = all killed)
[1] = system: NCI-H23 lung; conditions: 10 µM unless noted
[2] = system: NCI-H226 lung; conditions: 10 µM unless noted
[3] = system: NCI-H322M lung; conditions: 10 µM unless noted
[4] = system: NCI-H460 lung; conditions: 10 µM unless noted
[5] = system: NCI-H522 lung; conditions: 10 µM
[6] = system: A549/ATCC NSCLC; conditions: 10 µM unless noted
[7] = system: 786-0 renal; conditions: 10 µM unless noted
[8] = system: DU-145 prostate; conditions: 10 µM unless noted
[9] = system: K-562 leukemia; conditions: 10 µM unless noted
[10] = system: MALME-3M melanoma; conditions: 10 µM unless noted
[11] = system: MDA-MB-231 breast; conditions: 10 µM unless noted
[12] = system: RXF 393 renal; conditions: 10 µM unless noted
[13] = system: SF-268 CNS; conditions: 10 µM unless noted
[14] = system: SF-295 CNS; conditions: 10 µM unless noted
[15] = system: SF-539 CNS; conditions: 10 µM unless noted
[16] = system: UACC-257 melanoma; conditions: 10 µM unless noted
[17] = system: M14 melanoma; conditions: 10 µM unless noted
[18] = system: COLO 205 colon; conditions: 10 µM unless noted
[19] = system: HOP-92 NSCLC; conditions: 10 µM

SMILES | growth [1] | growth [2] | growth [3] | growth [4] | growth [5] | growth [6] | growth [7] | growth [8] | growth [9] | growth [10] | growth [11] | growth [12] | growth [13] | growth [14] | growth [15] | growth [16] | growth [17] | growth [18] | growth [19] [%]
COc1nc(OC)nc(-c2cc(-c3cc(OC)c(OC)c(OC)c3)no2)n1 | 101% | 92.8% | 115% | 101% | 95.7% | 88.8% | 93.9% | 105% | 95.1% | 110% | 90.5% | 94.8% | 100% | 104% | 112% | 99.6% | 111% |  | 
CCn1cnc(C[C@H](NC(=O)[C@@H](NC(=O)Nc2cc(C(F)(F)F)cc(C(F)(F)F)c2)C(C)C)C(=O)OC)c1 | -78.8% [100 µM] (active) | -55.6% [100 µM] (active) | -95.9% [100 µM] (active) | -43.2% [100 µM] (active) |  | -71.4% [100 µM] (active) | -87.5% [100 µM] (active) | -81.2% [100 µM] (active) | -57.3% [100 µM] (active) | -90.5% [100 µM] (active) | -94.2% [100 µM] (active) | -86.2% [100 µM] (active) | -68.4% [100 µM] (active) |  | -96.3% [100 µM] (active) | -95.1% [100 µM] (active) | -93.8% [100 µM] (active) | -94.1% [100 µM] (active) | 
N=c1c2c(=O)n3c(nc2nc2sc4ccc(Cl)cc4n12)-c1ccccc1Sc1ccccc1-3 | 8.13% (active) | 29.1% | 16.4% | 10.7% | 12.9% | 22.4% | 24.6% | 38.4% | 19.8% |  | 7.92% (active) | 38.2% | 42.2% | 5.48% (active) | 27.2% | 29.9% | 21.6% | 11.9% | 
Cc1nnc(/N=C2\NC(=O)/C(=C/C=C/c3ccccc3)S2)s1 | 55.2% | 78% | 72.8% | 24.5% | 1.52% (active) | 39.8% | 66.9% | 57.5% | 36% | 54.1% | 71.4% | 69.2% | 51.9% | 32.5% | 64.9% | 75.3% | 49.8% |  | 
COc1ccccc1Nc1nnc(COc2ccc(CNC(=O)CCCC/C=C/C(C)C)cc2OC)o1 | 92.2% | 79.7% | 97.4% | 105% | 81% | 99.3% | 96.2% | 99% | 67.9% |  | 99.2% | 103% | 90.8% | 88.8% | 93.4% | 96.7% | 95.4% | 125% | 
N=C(c1ccccc1)N(Cc1ccccc1)Cc1ccccc1 | 92.9% | 104% | 84% | 98.3% |  | 90.3% | 86.5% | 111% | 76.2% | 93.8% | 79.6% | 85% | 103% | 59.2% | 103% | 94% | 78% | 88.2% | 
O=C(O)c1occ(Cl)c1Cl | 112% | 114% | 116% | 118% | 116% | 97.8% | 111% | 114% | 101% |  | 110% | 108% | 113% | 101% | 111% | 108% | 114% | 114% | 
OCCN1CCN(CC/C=C2/c3ccccc3Sc3ccc(C(F)(F)F)cc32)CC1 | 72.3% | 91% | 72.6% | 82.7% |  |  | 71.2% | 82.7% | 6.74% (active) | 69% | 80.7% | 59.6% | 70.7% | 88.7% | 87.6% |  | 58.5% | 1.04% (active) | 
O=C(CCl)c1ccc2c(c1)CCCC2 | 105% | 108% | 94.3% | 107% |  | 101% | 90.6% | 110% | 72.1% | 80.8% | 103% | 99% | 104% | 70.2% | 90.8% | 98.1% | 95.5% | 113% | 
COc1ccc(-c2nnc(SCC(=O)Nc3ccc(C(=O)/C=C/c4cc(OC)c(OC)c(OC)c4)cc3)n2-c2ccccc2)cc1OC | -66.5% [100 µM] (active) | -15% [100 µM] (active) | 34.5% [100 µM] | 11% [100 µM] |  | -28.4% [100 µM] (active) | -54.9% [100 µM] (active) | -29.4% [100 µM] (active) | 31.4% [100 µM] | -33.4% [100 µM] (active) | -44.6% [100 µM] (active) | -24.7% [100 µM] (active) | -52.2% [100 µM] (active) | -86.2% [100 µM] (active) | 1.43% [100 µM] (active) | 22.1% [100 µM] | 1.87% [100 µM] (active) | 30.3% [100 µM] | 
COc1ccc(/C=N/c2cc(C(C)(C)C)nn2-c2ccccc2)cc1 | 106% | 89% | 110% | 97.1% |  | 101% | 93.7% | 113% | 92.2% | 121% | 99.7% | 126% | 101% | 96.6% | 92.5% | 96.8% | 115% | 105% | 
COc1cc(-c2nn(-c3ccc(NC(=O)Nc4ccc(Cl)c(Cl)c4)cc3)cc2-c2ccncc2)ccc1Cl | 22.9% | 52.6% | 68.4% | 7.14% (active) |  | 25.8% | 4.3% (active) | 40.8% | 17.2% | 57.2% | 43.3% | 22.6% | 44.3% | 3.1% (active) | 54% | 56.5% | 24.5% | 20.1% | 
O=S(=O)(O)CCI | 102% | 95.9% | 101% |  | 103% | 114% | 106% | 112% | 112% | 113% | 104% | 98.8% | 104% | 105% | 102% | 113% | 99% | 111% | 103
COc1ccc(Oc2[nH]n(C3=Nc4ccccc4Sc4ccccc43)c(=O)c2C#N)cc1 | 95.7% | 100% | 125% |  | 74.9% | 98.4% | 104% | 104% | 125% | 169% | 95.6% | 94.2% | 88.3% | 99.2% | 96.7% | 104% | 104% | 111% | 74.2
CC1C(=O)CCCC1=O | 113% | 121% | 99.4% |  | 90.9% | 102% | 103% | 124% | 103% | 98.4% | 101% | 134% | 112% | 104% | 98.9% | 108% | 111% | 114% | 106
